Results: PubChem BioAssay (Tox21)
Inconclusive results are not listed. Activity calls are given as the source filed them. Unless noted, calls follow the shape of the dose curve; as a rule, active = well fitted curve in the direction sought with a large enough effect in the repeat runs; inconclusive = weak or mixed curves; inactive = no such curve, though single readings can be large; an effect the other way counts as inactive or inconclusive.

How the values were obtained:
[1] = A CellTox Green Cytotoxicity Assay to monitor cytotoxicity in HEK293 cells - 32 hour (AID 1224881); also: nearly all actives have a fitted effect of over 40% in size; also: potency is read from the fitted curve at half-maximal effect
How it was run: (§1)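 Homogeneous no-lysis format: HEK293 cell suspension mixed with CellTox Green reagent, seeded, incubated 5 h at 37 C/5% CO2, then dosed by pintool with compound in DMSO.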

[2] = A CellTox Green Cytotoxicity Assay to monitor cytotoxicity in HepG2 cells - 0 hour (AID 1224882); also: nearly all actives have a fitted effect of over 35% in size; also: potency is read from the fitted curve at half-maximal effect
How it was run: (§2)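 Fluorescent DNA-binding dye, 600 HepG2 cells/well, 5 h preincubation then compound in DMSO; same plates read at 0–40 h, 37 C.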

[3] = A CellTox Green Cytotoxicity Assay to monitor cytotoxicity in HepG2 cells - 32 hour (AID 1224883); also: nearly all actives have a fitted effect of over 50% in size; also: potency is read from the fitted curve at half-maximal effect
How it was run: as §2

[4] = A CellTox Green Cytotoxicity Assay to monitor cytotoxicity in HEK293 cells - 8 hour (AID 1224884); also: nearly all actives have a fitted effect of over 35% in size
How it was run: as §1

[5] = qHTS RealTime-Glo MT Cell Viability Assay in HEK293 cells - 24 hour (AID 1224886); also: nearly all actives have a fitted effect of over 50% in size; also: potency is read from the fitted curve at half-maximal effect
How it was run: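 HEK293 cells were seeded at 600 cells/well together with NanoLuc luciferase and cell-permeant prosubstrate, preincubated 5 h at 37 C/5% CO2, then given compound in DMSO by pintool. Luminescence from viable-cell prosubstrate reduction was read repeatedly over 40 h.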

[6] = A CellTox Green Cytotoxicity Assay to monitor cytotoxicity in HEK293 cells - 16 hour (AID 1224888); also: nearly all actives have a fitted effect of over 35% in size; also: potency is read from the fitted curve at half-maximal effect
How it was run: as §1

[7] = qHTS RealTime-Glo MT Cell Viability Assay in HepG2 cells - 0 hour (AID 1224889); also: nearly all actives have a fitted effect of over 50% in size
How it was run: (§3)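 HepG2 cells were seeded at 600 cells/well together with NanoLuc luciferase and a cell-permeant prosubstrate, preincubated 5 h at 37 C/5% CO2, then pin-dosed with compounds in DMSO. Nonlytic luminescence from viable cells was read at each time point.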

[8] = qHTS assay to identify small molecule antagonists of the estrogen receptor alpha (ER-alpha) signaling pathway using the BG1 cell line in the presence of 0.1 nM 17-beta-estradiol - cell viability counter screen (AID 1259241); also: nearly all actives have a fitted effect of over 40% in size; also: potency is read from the fitted curve at half-maximal effect
How it was run: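 Estradiol-stimulated (0.1 nM) VM7Luc4E2 cells exposed to compounds 22 hr; viability measured by fluorescence of cleaved CellTiter-Fluor substrate after 30 min.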

[9] = qHTS assay to identify small molecule phospholipidosis (PLD) inducers (AID 1259344; active = well fitted curve in the direction sought with a large enough effect; an effect the other way counts as inactive or inconclusive)
How it was run: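 Cells (HepG2, 900 per well) attach for 4 h, receive LipidTOX Red and compound together, incubate 24 h at 37 C, are fixed 30 min with paraformaldehyde/Hoechst, then imaged at one site per well.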

[10] = qHTS assay to identify small molecule HDAC inhibitors (AID 1259364);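 also: wild-type HCT-116 cells with endogenous class I/II HDAC activity; top concentration of the series differs between compounds; nearly all actives have a fitted effect of over 45% in size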
How it was run: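 After a 2 hr compound incubation (37C, 5% CO2), HCT-116 cells seeded at 1,500/well the day before received HDAC-Glo reagent; signal read as luminescence after 30 min at room temperature.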

[11] = qHTS assay to identify small molecule HDAC inhibitors - cell viability counter screen (AID 1259365); also: series mostly up to about 92 µM; nearly all actives have a fitted effect of over 50% in size
How it was run: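 After overnight seeding at 1,500 cells per well, wild-type HCT-116 cultures took up compounds in DMSO for 2hr at 37 C. Viable cell content came from luminescence with CellTiter-Glo.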

[12] = qHTS assay to identify small molecule agonists of the sonic hedgehog signaling (Shh) pathway - cell viability counter screen (AID 1259366); also: nearly all actives have a fitted effect of over 50% in size; also: potency is read from the fitted curve at half-maximal effect
How it was run: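 Same-well cytotoxicity read. Gli1-Luc reporter 3T3 cells; compounds 24hr, 37C/5% CO2; CellTiter-Fluor fluorescence.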

[13] = qHTS assay to identify small molecule antagonists of the sonic hedgehog signaling (Shh) pathway - cell viability counter screen (AID 1259367); also: nearly all actives have a fitted effect of over 55% in size; also: potency is read from the fitted curve at half-maximal effect
How it was run: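 Cytotoxicity was assessed in parallel with Shh reporter activity by measuring live-cell protease fluorescence (CellTiter-Fluor) in NIH/3T3 cells stably carrying Gli1-Luc, treated with compound under conditioned medium stimulation for 23 hr plus 1 hr reagent incubation.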

[14] = qHTS assay to identify small molecule agonists of the sonic hedgehog signaling (Shh) pathway (AID 1259368; calls by dose curve; also: nearly all actives have a fitted effect of over 15% in size; also: potency is read from the fitted curve at half-maximal effect)
How it was run: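 Stable NIH/3T3 Gli1-Luc reporter clone; 24 hr cpd exposure after a 4 hr settling period; luminescence endpoint.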

[15] = qHTS RealTime-Glo MT Cell Viability Assay in HEK293 cells - 8 hour (AID 1224887); also: nearly all actives have a fitted effect of over 50% in size; also: potency is read from the fitted curve at half-maximal effect
How it was run: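 Measured as luminescence from the same continuously cultured HEK293 wells at successive time points (0, 8, 16, 24, 32, 40 h) after compound addition. Reagent present from seeding; dosing at 5 h; incubation 37 C.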

[16] = A CellTox Green Cytotoxicity Assay to monitor cytotoxicity in HepG2 cells - 8 hour (AID 1224890); also: nearly all actives have a fitted effect of over 45% in size; also: potency is read from the fitted curve at half-maximal effect
How it was run: as §2

[17] = qHTS RealTime-Glo MT Cell Viability Assay in HepG2 cells - 16 hour (AID 1224885); also: nearly all actives have a fitted effect of over 50% in size; also: potency is read from the fitted curve at half-maximal effect
How it was run: as §3

[18] = qHTS assay to identify small molecule antagonists of the androgen receptor (AR) signaling pathway using the MDA cell line in the presence of 0.5 nM R1881 - cell viability counter screen (AID 1259242); also: nearly all actives have a fitted effect of over 45% in size; also: potency is read from the fitted curve at half-maximal effect
How it was run: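 Human breast carcinoma MDA-kb2 cells, cultured without CO2, receive compounds alongside 0.5 nM (final) R1881 agonist. After 16 hr at 37C, viability is taken as live-cell protease signal.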

[19] = biological target: Estrogen receptor (Homo sapiens) (UniProt P03372); test: qHTS assay to identify small molecule antagonists of the estrogen receptor alpha (ER-alpha) signaling pathway using the BG1 cell line in the presence of 0.1 nM 17-beta-estradiol (AID 1259244); also: nearly all actives have a fitted effect of over 50% in size; also: potency is read from the fitted curve at half-maximal effect
Chain of Estrogen receptor (Homo sapiens) (P03372 whole entry, looked up): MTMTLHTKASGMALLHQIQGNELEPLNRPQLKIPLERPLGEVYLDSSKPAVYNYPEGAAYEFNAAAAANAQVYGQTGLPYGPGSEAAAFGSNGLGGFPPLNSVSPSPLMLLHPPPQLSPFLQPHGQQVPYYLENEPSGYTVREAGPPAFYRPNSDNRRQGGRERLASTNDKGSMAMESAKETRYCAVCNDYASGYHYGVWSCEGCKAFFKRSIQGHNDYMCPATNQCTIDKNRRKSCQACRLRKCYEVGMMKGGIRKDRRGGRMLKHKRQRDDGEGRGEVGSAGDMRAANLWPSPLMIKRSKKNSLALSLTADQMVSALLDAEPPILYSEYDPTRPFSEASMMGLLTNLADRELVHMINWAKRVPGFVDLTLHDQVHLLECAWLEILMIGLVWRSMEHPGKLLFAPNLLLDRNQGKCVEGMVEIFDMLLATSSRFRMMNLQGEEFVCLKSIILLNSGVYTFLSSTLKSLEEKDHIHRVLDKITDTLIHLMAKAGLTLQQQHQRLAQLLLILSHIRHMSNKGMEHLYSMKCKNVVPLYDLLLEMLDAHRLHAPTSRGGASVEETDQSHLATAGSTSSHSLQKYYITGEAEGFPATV
How it was run: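 Seeding of stripped-serum-adapted VM7Luc4E2 cells, 24 h attachment, compound transfer, then 0.1 nM final 17beta-estradiol; after 22 h incubation, ONE-Glo reagent and luminescence reading.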

[20] = biological target: Androgen receptor (Homo sapiens) (UniProt P10275); test: qHTS assay to identify small molecule antagonists of the androgen receptor (AR) signaling pathway using the MDA cell line in the presence of 0.5 nM R1881 (AID 1259243); also: nearly all actives have a fitted effect of over 50% in size
Chain of Androgen receptor (Homo sapiens) (P10275 whole entry, looked up): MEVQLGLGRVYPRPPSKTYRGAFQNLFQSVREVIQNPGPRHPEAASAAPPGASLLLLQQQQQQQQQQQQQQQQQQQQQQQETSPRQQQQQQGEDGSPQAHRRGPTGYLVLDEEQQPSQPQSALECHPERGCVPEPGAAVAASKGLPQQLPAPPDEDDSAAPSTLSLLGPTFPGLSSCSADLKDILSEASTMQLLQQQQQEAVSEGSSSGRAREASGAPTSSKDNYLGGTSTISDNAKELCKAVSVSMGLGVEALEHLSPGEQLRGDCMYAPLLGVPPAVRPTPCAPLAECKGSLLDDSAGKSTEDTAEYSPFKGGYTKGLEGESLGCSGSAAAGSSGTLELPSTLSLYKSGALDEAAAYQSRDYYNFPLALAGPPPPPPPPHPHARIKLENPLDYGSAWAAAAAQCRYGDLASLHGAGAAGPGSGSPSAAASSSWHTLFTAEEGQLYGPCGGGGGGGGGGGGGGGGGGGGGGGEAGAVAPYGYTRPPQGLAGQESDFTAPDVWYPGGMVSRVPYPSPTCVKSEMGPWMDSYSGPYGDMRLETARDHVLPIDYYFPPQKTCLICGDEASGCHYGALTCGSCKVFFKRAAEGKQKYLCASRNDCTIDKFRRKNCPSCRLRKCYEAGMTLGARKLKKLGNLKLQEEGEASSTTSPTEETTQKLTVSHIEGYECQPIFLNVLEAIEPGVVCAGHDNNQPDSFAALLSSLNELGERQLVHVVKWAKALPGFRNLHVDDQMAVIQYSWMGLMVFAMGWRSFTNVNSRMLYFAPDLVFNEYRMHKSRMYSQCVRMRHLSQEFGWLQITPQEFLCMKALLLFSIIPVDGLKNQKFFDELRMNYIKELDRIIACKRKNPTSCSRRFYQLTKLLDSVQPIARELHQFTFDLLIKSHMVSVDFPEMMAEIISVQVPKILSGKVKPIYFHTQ
How it was run: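 Cells: MDA-kb2 (MMTV-luc). Stimulus: 0.5 nM R1881. Time: 16 hr, 37C, no CO2. Detection: ONE-Glo luminescence after 30 min at RT.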
% is scaled to controls: 0 for no effect and ±100 for the full control effect.

S=C(SSC(=S)N1CCCCC1)N1CCCCC1
inactive: Potency [2] | Potency [4] | Potency [6] | Potency [7] | Potency [8] | PLD induction [9] -4.77% [at 0.0123 µM] | Potency [10] | Potency [11] | Potency [14]
active: Potency [1] 0.107 µM | Potency [3] 0.19 µM | Potency [5] 13.4 µM | Potency [12] 2.66 µM | Potency [13] 5.96 µM

CN(C)S(=O)(=O)N(SC(F)(Cl)Cl)c1ccccc1
inactive: Potency [2] | Potency [4] | Potency [16] | Potency [10] | Potency [14]
active: Potency [1] 4.9 µM | Potency [3] 5.49 µM | Potency [5] 4.36 µM | Potency [15] 9.77 µM | Potency [6] 19.5 µM | Potency [12] 6.11 µM | Potency [13] 12.2 µM

CCOP(=S)(OCC)SCCS(=O)(=O)CC
inactive: Potency [1] | Potency [2] | Potency [3] | Potency [17] | Potency [5] | Potency [15] | Potency [6] | Potency [16] | Potency [8] | Potency [18] | Potency [19] | Potency [10] | Potency [11]

Cc1cc(C(F)(C(F)(F)F)C(F)(F)F)ccc1NC(=O)c1cccc(I)c1C(=O)NC(C)(C)CS(C)(=O)=O
inactive: Potency [1] | Potency [2] | Potency [3] | Potency [17] | Potency [15] | Potency [6] | Potency [7] | Potency [16] | Potency [8] | Potency [18] | Potency [19] | Potency [11] | Potency [12] | Potency [13]
active: Potency [14] 13.8 µM

NC(=O)CCl
inactive: Potency [1] | Potency [2] | Potency [3] | Potency [17] | Potency [5] | Potency [15] | Potency [6] | Potency [7] | Potency [16] | Potency [8] | Potency [18] | Potency [20] | Potency [19] | Potency [10] | Potency [11] | Potency [13]

C[C@@H]1O[C@@H](O[C@H]2C[C@@H](O)[C@]3(CO)[C@H]4[C@H](O)C[C@]5(C)[C@@H](C6=CC(=O)OC6)CC[C@]5(O)[C@@H]4CC[C@]3(O)C2)[C@H](O)[C@H](O)[C@H]1O
inactive: Potency [1] | Potency [2] | Potency [3] | Potency [4] | Potency [6] | Potency [16] | Potency [8] | Potency [18] | Potency [20] | Potency [19] | Potency [9] | Potency [11] | Potency [12] | Potency [13] | Potency [14]

c1ccc(Nc2ccc3ccccc3c2)cc1
inactive: Potency [1] | Potency [2] | Potency [4] | Potency [6] | Potency [7] | Potency [16] | Potency [8] | Potency [18] | Potency [19] | Potency [11] | Potency [13] | Potency [14]
active: Potency [3] 48.7 µM

N#CCCC(Br)(C#N)CBr (centres undefined)
active: Potency [1] 54.9 µM | Potency [3] 30.9 µM | Potency [17] 38.9 µM | Potency [5] 24.5 µM | Potency [15] 49 µM | Potency [6] 54.9 µM | Potency [16] 54.9 µM | Potency [12] 27.3 µM | Potency [13] 27.3 µM
inactive: Potency [2] | Potency [7] | Potency [8] | Potency [18] | Potency [19] | Potency [11] | Potency [14]

CS(=O)(=O)c1ccc(C(=O)C2C(=O)CCCC2=O)c([N+](=O)[O-])c1
active: Potency [1] 44.4 µM | Potency [2] 39.6 µM | Potency [3] 44.4 µM | Potency [5] 25 µM | Potency [15] 21.4 µM | Potency [6] 44.4 µM | Potency [16] 39.6 µM
inactive: Potency [17] | Potency [7] | Potency [8] | Potency [18] | Potency [19] | Potency [9] | Potency [10] | Potency [11] | Potency [12] | Potency [14]

CC(C)CCCCCCCOP(=O)(Oc1ccccc1)Oc1ccccc1
inactive: Potency [1] | Potency [2] | Potency [3] | Potency [4] | Potency [6] | Potency [7] | Potency [16] | Potency [8] | Potency [18] | Potency [19] | Potency [10] | Potency [11] | Potency [12] | Potency [13] | Potency [14]

Oc1c(Br)c(Br)c(Br)c(Br)c1Br
inactive: Potency [1] | Potency [2] | Potency [3] | Potency [4] | Potency [6] | Potency [7] | Potency [16] | Potency [8] | Potency [10] | Potency [11] | Potency [13] | Potency [14]

O=[N+]([O-])c1cc(C(F)(F)F)c(Cl)c([N+](=O)[O-])c1Cl
active: Potency [1] 7.76 µM | Potency [3] 21.9 µM | Potency [17] 38.9 µM | Potency [5] 6.16 µM | Potency [15] 11 µM | Potency [6] 11 µM | Potency [16] 54.9 µM | Potency [8] 61.1 µM | Potency [18] 27.3 µM | Potency [19] 61.1 µM | Potency [12] 13.7 µM | Potency [13] 21.7 µM
inactive: Potency [2] | Potency [7]

CCOC(=O)OC1=C(c2cc(C)ccc2C)C(=O)NC12CCC(OC)CC2 (centres undefined)
inactive: Potency [1] | Potency [2] | Potency [3] | Potency [17] | Potency [5] | Potency [15] | Potency [6] | Potency [7] | Potency [16] | Potency [8] | Potency [18] | Potency [19] | Potency [10] | Potency [11] | Potency [12] | Potency [13] | Potency [14]
